The structures appear in SMILES notation. Records with an inconclusive call do not appear. Active and inactive are the calls of the source. The call rests on the fitted dose curve; in most records, active means well fitted curve in the direction sought with a large enough effect; inconclusive means small, poorly fitted or top-dose-only effect, or effect the other way, or another doubt; inactive means no such curve, though single readings can be large or run the other way.

From PubChem BioAssay AID488900 (National Center for Advancing Translational Sciences (NCATS), 2010) come the findings set out here.

The test in a line: Secondary Assay for lipid storage modulators: Hela cell LDSA assay for probe SAR. The note with it: HeLa lipid droplet accumulation, BODIPY 493/503 cytometry, oleate-fed. The source says: NIH Molecular Libraries Probe Production Centers Network [MLPCN] NIH Chemical Genomics Center [NCGC] MLPCN Grant: 1 R03 MH085686-01 Assay Submitter (PI): Beller, Mathias; Max-Planck-Institut fur Biophysikalische Chemie NCGC Assay Overview: Storing lipids as a reservoir for energy or the anabolism of elementary metabolites is a common feature of probably all cells and is conserved from bacteria to humans. The universal cellular lipid storage organelle is the so-called lipid storage droplet (LD). Although ubiquitous, LDs share a simple structure composed of a hydrophobic core that harbors the storage lipids, which is shielded by a droplet-specific phospholipid monolayer to which proteins are attached. The current model of LD biogenesis involves an incorporation of the lipid core into the membrane leaflets of the endoplasmic reticulum (ER) followed by a subsequent budding-like maturation of a LD, which ultimately pinches off. […]
NCGC Assay Protocol Summary: The assay was performed with Hela cells, using an oleic acid feeding protocol similar to the S3 assay. […] Fluorescence was detected by excitation of the fluorophores with a 488-nm laser on an Acumen Explorer (TTP Lab Tech). […] Cells were detected using channel 3 (575-640 nm) with 5-um width and 100-um depth filters. The ratio of the number of objects in PMT channel 2 over the number of objects in PMT channel 3 was also calculated. […]

As to `CCC/C=C/C/C=C/C=C/C=N/NN=O`, the Potency was 11.2 nM (active).
